The values that follow come from PubChem BioAssay AID1259422 (The Scripps Research Institute Molecular Screening Center, 2018).

In all, about 640,000 compounds went through this assay and about 9,300 (1.5%) were called active. The sample holds actives, similar compounds and a random draw of the others, so the mix is not that of the screen. Unmarked numbers belong to inactive results. Cut-off read from the data, not from the text of the source: active = inhibition above about 32%; inactive = the rest.

The nature of the assay: TEAD-YAP interaction inhibition, primary screen, TEAD-YAP interaction inhibitor project, luminescence, HEK-TIYL cells (AID 1259422).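 Note: 0% = median of test compound wells and 100% = reference inhibitor wells.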 To be noted: TEAD-Gal4/YAP UAS-luciferase luminescence, at 9.12 µM, stronger effect = higher value.
In the case of `COc1ccccc1-c1cc2nc(C)c(CCC(=O)Nc3ccccc3C(N)=O)c(C)n2n1`, the inhibition was 12.4%. As to `COc1cccc(-n2cc(CN(C)C3CCC(=O)N(Cc4ccccc4F)CC3)cn2)c1` (centres undefined), the inhibition is 8.57%.

Consider `CCOc1ccccc1-n1c(=S)sc2c(=O)n(-c3ccccc3C)c(SCC#N)nc21`, for which the inhibition was -7.3%. As to `CC(Oc1ccc(Cl)cc1Cl)C(=O)Nc1ccc(C(=O)O)cc1` (centres undefined), the inhibition is 11.5%. On to `C=CCNC(=O)Cn1cnc2c([nH]c3ccc(C)cc32)c1=O`, for which the inhibition was 3.72%. For `CCOc1ccc(C2Oc3c(Br)cc(Br)cc3C=C2[N+](=O)[O-])cc1OC` (centres undefined) the value was 86% (active); for `Cc1ccc(Nc2ncccc2C(=O)N2CCCC2)c(C)c1`, -3.43%; for `Cc1cc(NC(=O)Cc2nn(C)c(=O)c3ccccc23)ccc1Br`, 4.56%. On to `Cc1ccc(/C=C2/SC(=Nc3ccccc3Cl)NC2=O)cc1`, for which the inhibition is 37.2% (active). The value for `CCCCNC(=O)C(=O)NCCC1CCCCN1S(=O)(=O)c1ccc(C)cc1` (centres undefined) was 50.6% (active); that for `CC(CCc1ccco1)NC(=O)C1CCN(c2nc3ccccc3n2C)CC1` (centres undefined) was 9.58%; that for `CCCOc1c(Cl)cc(/C=C/C(=O)O)cc1OC` was 4.32%.

In the case of `O=C(Cc1c(F)cccc1Cl)Nc1cc(C(=O)Nc2cccc(C(F)(F)F)c2)ccc1N1CC2CC(C1)c1cccc(=O)n1C2` (centres undefined), the inhibition is 2.29%. For `c1ccc(-c2nc3nc(-c4cccs4)cn3nc2-c2ccccc2)cc1` the value was -28.9%; for `COc1ccc(-c2nc3c(C#N)c(CC#N)nn3cc2C)cc1F`, 7.27%; for `CC(=O)Nc1ccc(Nc2nc(-c3ccc(C(N)=O)cc3)nc3nc[nH]c23)cc1`, 5.81%. In the case of `Cn1nccc1C(=O)N1CCC[C@@H]2CN(C(=O)Cc3ccc(F)cc3)CC[C@H]21`, the inhibition was 6.31%. Turning to `COc1ccccc1-n1nnnc1SCC(=O)c1ccc(Br)s1`, the inhibition was 2.7%. The value for `CCC(C(=O)NC(C)C)n1nc(C)c2sc3ccccc3c2c1=O` (centres undefined) was 4.5%. Turning to `Fc1cnc(Nc2ccc(Cn3ccnc3)cc2)nc1-c1cccc(N2CCOCC2)c1`, the inhibition was 84.8% (active). On to `O=C1c2ccccc2OCCN1Cc1ccc(F)cc1`, for which the inhibition is -3.96%. `CC1(C)Cc2c(c(N3CCOCC3)nc3sc4c(N5CCCCC5)nnnc4c23)CO1`: the inhibition was -1.34%. `O=C(NNc1ncc([N+](=O)[O-])cc1[N+](=O)[O-])c1ccncc1`: the inhibition is 6.87%. On to `O=C(c1ccc2nc3ccc(Cl)cc3c(=O)n2c1)N1CCN(c2ccccc2)CC1`, for which the inhibition is 5.05%. As for `CCOC(=O)c1c(C)[nH]c(C(=O)OCC(=O)Nc2ccccc2C(C)(C)C)c1C`, the inhibition was 7.06%. Turning to `O=C(Nc1ccc(-c2cn3ccccc3n2)cc1)c1ccc(Br)cc1`, the inhibition was -5.14%. For `COc1cccc(N2CCN(CC(=O)Nc3ccccc3C(N)=O)CC2)c1`, the inhibition was 91.2% (active). For `CCCCCCCCCc1ccc(OCCOCCOCCOCCOCCOCCOCCOCCOCCO)cc1` the value was 34.7% (active); for `c1ccc(-n2cnc(-c3ccnc(Nc4ccc(N5CCOCC5)cc4)c3)n2)cc1`, -7.29%; for `O=C1CS(=O)(=O)C(c2ccccc2[N+](=O)[O-])N1c1ccc(Oc2ccc(Cl)cc2)cc1` (centres undefined), 11.6%. For the molecule `Cc1noc(/C=C/N(C)C)c1S(=O)(=O)N1CCC(C(=O)N2CCCC2)CC1`, the inhibition is -1.15%.

With `Cc1cc(C)c2c(NCc3ccccc3F)n[nH]c2n1`, the inhibition was -16.5%. Regarding `O=C(CSc1nc2[nH]ncc2c(=O)n1-c1ccccc1)Nc1ccc(Br)cc1F`, the inhibition is 8.04%.

As to `Cn1c(/C(C#N)=C\c2ccc(-c3ccc(S(N)(=O)=O)cc3)o2)nc2ccccc21`, the inhibition is 36.2% (active). As for `Cn1cc(-c2cc(Nc3ccc(-n4cnc(N5CCC(O)CC5)n4)cc3)ncc2Cl)cn1`, the inhibition was 0.35%. The value for `COc1ccc(Cl)cc1C1=N/C(=C\c2coc3ccccc3c2=O)C(=O)O1` was 1.35%; that for `COc1ccccc1NC(=O)C(=O)NCc1ccc(Cl)cc1` was 1.06%. As to `O=C(O)c1ccc(N2C(=O)c3cccc4cccc(c34)C2=O)cc1O`, the inhibition was 9.06%. Regarding `O=C(Nc1ccc(-c2nc3cccnc3s2)cc1)C1CCCC1`, the inhibition was 51.9% (active).

In the case of `Cc1ccc(Nc2nnc(-c3cc4ccc(O)cc4oc3=O)s2)cc1`, the inhibition is 8.37%. The value for `Cn1c(SCC(=O)Nc2nnc(-c3ccccc3)s2)nnc1-c1ccccc1` was -17.2%; that for `Cc1cc(NCc2ccccc2)nc(-n2nc(C)cc2C)n1` was 65.4% (active). On to `Cc1cccc(C(=O)NCc2nnc(SCC(=O)N3N=C(c4cccs4)CC3c3ccc(F)cc3)n2C)c1` (centres undefined), for which the inhibition is 10.4%. On to `Cc1cc(C)n2cc(CN3CCc4ccccc4C3)nc2n1`, for which the inhibition was -0.09%. As to `O=C(N/N=C/c1ccc(O)c([N+](=O)[O-])c1)c1ccc2c(c1)OCO2`, the inhibition was -20.5%.

Take `COc1ccc(C2=NOC(C(=O)NCCc3ccccc3)C2)cc1OC` (centres undefined): the inhibition is -5.18%. The value for `COc1ccccc1CN1CCC2(CCC(CNC(=O)C(C)C)O2)CC1` (centres undefined) was -13.5%; that for `O=c1c2ccccc2ncn1CCCCOc1ccccc1F` was 5.72%; that for `Cc1ccc(/C=N/NC(=O)c2cccc(F)c2)c(O)c1` was -36.3%. With `Cc1ccc(-c2csc(Nc3ccccc3)n2)c(C)c1`, the inhibition is -65%. For the molecule `NC(=S)N/N=C/c1c(Sc2ccccn2)nc2ccccn2c1=O`, the inhibition is -6.3%. `CCNc1nc(C)cc(Nc2ccc(N3CCOCC3)cc2)n1`: the inhibition was 1.76%. For `COc1cccc(OC)c1C(=O)N1CCN(c2cccc(C)c2C)CC1`, the inhibition was 4.01%. As to `Cc1ccc(-c2nn3cc(-c4ccccc4)c4c3n2CCCC4)cc1`, the inhibition is -4.85%. Turning to `COc1cc(OC)cc(C(=O)N/N=C(\C)CC(=O)Nc2ccccc2-c2ccccc2)c1`, the inhibition is 51.5% (active). In the case of `Cc1cc(C)nc(NS(=O)(=O)c2ccc(N/C=C\C(=O)c3cccs3)cc2)n1`, the inhibition is 49.6% (active). For the molecule `c1ccc2c(c1)OCC(c1nc3ccc(-c4ccncc4)cc3[nH]1)O2` (centres undefined), the inhibition is -24.1%. Take `COC(=O)C1CCN(C(=O)c2ccc(Cl)c([N+](=O)[O-])c2)CC1`: the inhibition is 1.51%. Regarding `Cc1c(C(=O)Nc2ccc3c(c2)Cc2ccccc2-3)oc2ccccc12`, the inhibition is -8.71%.

Turning to `CCCNc1ccc2ncc(-c3cccc(OC)c3)n2n1`, the inhibition was 59.2% (active). For `O=C1C(=O)N(CCCn2ccnc2)C(c2ccc(Cl)cc2)/C1=C(/O)c1ccccc1` (centres undefined) the value was 7.39%; for `Clc1ccc(Cn2ncc3c(NCc4cccnc4)ncnc32)cc1`, 19.8%; for `CC(=O)Nc1cccc(C(=O)N/N=C/c2c(O)ccc3ccccc23)c1`, 14.8%. On to `CC(C)(C)c1ccc(C(=O)NNC(=O)C(=O)NCc2ccccc2)cc1`, for which the inhibition is -5.07%. On to `CC1=C/C(=N\S(=O)(=O)c2ccccc2)C=C(Br)C1=O`, for which the inhibition was -6.31%. Turning to `O=C(c1ccccc1Cl)N1CCCCC1`, the inhibition was 2.65%. For the molecule `COc1ccc(N2CC(O)=C(c3nc4ccccc4c(=O)[nH]3)C2=N)cc1`, the inhibition was 0.42%. For the molecule `Cc1ccc(CN(C)Cc2c(C(=O)N3CCN(C4CCCCC4)CC3)nc3ccccn23)o1`, the inhibition was -4.7%. As for `COc1ccccc1NC(=O)CSc1n[nH]c(C)n1`, the inhibition is 5.98%. For the molecule `CCOC(=O)C1CCN(C(=O)/C(=C/c2ccco2)NC(=O)c2ccc(C)c(C)c2)CC1`, the inhibition is 3.59%. Regarding `CCNc1nc(Nc2cc(OC)c(OC)c(OC)c2)c2ncn(-c3ccsc3)c2n1`, the inhibition is 48.6% (active).

As to `Cc1cc(Nc2ccccc2Cl)n2nc(C)nc2n1`, the inhibition was -1.89%. As to `Cc1c(Cl)cccc1N1C(=O)c2ccc(Oc3ccc(Nc4ncnc5ccccc45)cc3)cc2C1=O`, the inhibition is 2.53%. For `COC(=O)c1sc(NC(=O)c2ccncc2)c(C#N)c1C`, the inhibition was -4%.

Regarding `CC1(C)CC(=O)c2cc3c(N)c(C(=O)Nc4ccccc4Cl)sc3nc2C1`, the inhibition was -21.4%.

`COc1ccc(N2CCN(C(CNC(=O)c3cccs3)c3ccc4c(c3)OCO4)CC2)cc1` (centres undefined): the inhibition was -22.3%.

As to `COc1ccc(N=C2SC(C(=O)NCCc3ccccc3)CC(=O)N2CCc2ccc(OC)c(OC)c2)cc1` (centres undefined), the inhibition was 7.83%.

In the case of `COc1ccccc1NC(=O)Cn1ccc2ccccc2c1=O`, the inhibition was -0.57%. Take `Cc1nc2ccccc2n1CC(O)COc1ccc(N)cc1` (centres undefined): the inhibition is 10.8%. For the molecule `CC(C)(C)c1ccc(OCC(=O)Nc2ccccc2[N+](=O)[O-])cc1`, the inhibition was 2.77%. With `Cc1ccc2nc(-c3cc(NC(=O)c4ccccc4C)ccc3Cl)oc2c1`, the inhibition was -11.2%. As for `CCCCCCCN1C(=O)c2c(Cl)c(Cl)c(Cl)c(Cl)c2C1=O`, the inhibition is 5.39%. As for `CCOc1ccc(Br)cc1CSC(=N)N`, the inhibition is 55.7% (active). Take `CCC(C)NC(=O)c1ccc(S(=O)(=O)c2ccc(OC)cc2)c([N+](=O)[O-])c1` (centres undefined): the inhibition was 32.4% (active). Consider `CC(=O)Nc1ccc(S(=O)(=O)Nc2ccc(-c3nc4cccnc4s3)cc2)cc1`, for which the inhibition was 7.3%. Turning to `CC(C)n1cnc2c(NC3CCN(Cc4ccccc4)CC3)nc(Nc3ccc(N4CCOCC4)cc3)nc21`, the inhibition was 55.8% (active). As to `CC1=C(C(=O)OC(C)C)C(c2cccs2)C2=C(CC(c3ccco3)CC2=O)N1` (centres undefined), the inhibition was 60.2% (active). For `N#Cc1ccc(C23CC4CC(CC(C4)C2)C3)nc1SCC(=O)Nc1nc2ccccc2s1` the value was 3.55%. For `CCCCSc1nnc(NC(=O)C2CC2)s1`, the inhibition is -17.5%. With `COC(=O)C1=C(C)N=c2s/c(=C/c3ccc(N(C)C)cc3)c(=O)n2C1c1ccccc1Cl` (centres undefined), the inhibition was -14.2%. In the case of `Cc1cc(N2CCOCC2)nc(SCC(=O)N2CCCC2)n1`, the inhibition was 5.97%. The value for `CCOc1ccc(NC(=O)c2ccc(Br)c(S(=O)(=O)N3CCCC3)c2)cc1` was 35.5% (active). For `CN(C)S(=O)(=O)c1ccc(NC(=O)COC(=O)c2ccc(NC(N)=O)cc2)cc1`, the inhibition is -1.47%.

Regarding `CC(NC(=O)CCc1ccccc1)c1nnc2n1CCN(Cc1cccc(F)c1F)CC2` (centres undefined), the inhibition was -34.9%. Turning to `Cc1nc(N)sc1-c1csc(Nc2ccc(O)cc2)n1`, the inhibition was 2.78%.

Consider `Clc1cc2nc3[nH]c4ccccc4c3nc2cc1Cl`, for which the inhibition is -25.4%.

Regarding `O=S(=O)(NCc1ccccc1)c1cccc(S(=O)(=O)NCc2ccccc2)c1`, the inhibition was 4.17%. Consider `COc1ccccc1C1C2=C(COC2=O)Nc2cc3c(cc21)OCO3` (centres undefined), for which the inhibition is 54% (active). For the molecule `COc1ccccc1-n1cnc2cc(NC(=O)c3ccccc3)ccc21`, the inhibition was 38% (active).

One may read the inhibition as the change of the read-out against control, counted positive when it falls.
